In the library only some 2% were active in any assay of this set; here they are far more common.
Jurkat tox 60K: cytotoxic compounds reducing Jurkat cell viability | Jurkat E6.1 viability, ATP luminescence, 48 h | inhibition, % at 4 µM | 1.2% of 56,000 active | AID 463;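 active = inhibition above the mean inhibition of all tested compounds plus 3 SD, cut at about 28% in these data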
SKBR3 24h inh: SK-BR-3 proliferation inhibitors; AID 847; SK-BR-3 viability, CellTiter-Glo ATP luminescence, 24 h; stronger effect = lower value; viability, % at 10 µM; 0.47% of 41,000 active;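 active = viability at or below the median of all test compounds minus 3 SD, in both replicates if run twice, cut at about 45% in these data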;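 also: 100% = median untreated cell wells and 0% = median positive control drug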
HER2 expr 66K: Her2 kinase expression inhibition; P04626; SKBR-3 HER2 protein level, AlphaScreen, 18-24 h; stronger effect = lower value; HER2 level % of control, % at 10 µM; 0.69% of 65,000 active; AID 645;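 active = HER2 level under 5% of the carrier-only control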;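 also: 100% = DMSO carrier and 0% = 500 nM PU-H71 HSP90 inhibitor; lower value means stronger loss of Her2 protein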
Numbers without * were called inactive; x = no result shown.

SMILES | Jurkat tox 60K | SKBR3 24h inh | HER2 expr 66K
CCOCCn1c(CN(Cc2ccccc2)Cc2ccccc2)nc2c1c(=O)n(C)c(=O)n2C | -3.1 | x | 41.9
CC(C)N(Cc1nc(-c2ccccc2)no1)C(=O)CN1C(=O)c2ccccc2C1=O | -0.5 | 95.0 | -19.1*
O=c1[nH]c(C2CCCN(S(=O)(=O)c3ccccc3)C2)nc2c1nnn2Cc1ccccc1 (configuration not stated) | 3.0 | x | 91.3
Nc1c(C(=O)Nc2ccccc2)sc2nc(-c3ccco3)ccc12 | 10.9 | 102.7 | -5.4*
CC1(C)CC(=O)C2=C(C1)OC1=C(C(=O)CC(C)(C)C1)C2c1ccc(O)cc1O | 95.8* | x | -0.6*
COc1cccc(-n2c(SCC(=O)O)nnc2-c2cccnc2)c1 | 2.7 | 78.4 | -17.7*
COc1ccc(N2CCN(CCCNC(=O)c3cc4sccc4n3C)CC2)cc1 | 6.2 | x | 124.0
O=C(NCc1ccccc1)c1c[nH]c2ccc(S(=O)(=O)Nc3ccc4c(c3)OCCO4)cc2c1=O | 7.4 | x | 93.7
Cc1ccc(C(c2sc3nc(C)nn3c2O)N2CCN(c3ccccc3F)CC2)cc1 (configuration not stated) | -1.7 | 92.7 | -18.1*
CCn1nnc(-c2ccccc2NC(=O)c2ccc(-n3cnnn3)cc2)n1 | 1.1 | 89.7 | 97.4
O=C(Nc1ccccc1)c1ccc2nc(-c3ccco3)c(-c3ccco3)nc2c1 | 9.9 | 63.5 | 89.9
CCCCOCCCn1c(-c2ccco2)nc2nc3ccccc3nc21 | -3.0 | 61.6 | 20.3
CC1CCN(CCCNC(=O)c2cc3sccc3n2C)CC1 | -2.1 | 42.0* | 88.8
Cc1ccc(S(=O)(=O)NCc2ccncc2)cc1 | 76.4* | x | 124.8
O=S(=O)(C/C(=C/CO)S(=O)(=O)c1ccccc1)c1ccccc1 | 98.1* | 154.0 | -21.3*
COc1cc(C(=O)N2CCN(c3cc(Cl)ccc3Cl)CC2)cc(OC)c1OC | 60.6* | x | 57.9
Cc1ccc(NC(=O)CSc2nnc(-c3ccc(S(=O)(=O)N4CCCC4)cc3)o2)cc1C | -3.6 | x | 15.2
CCCCOC(=O)C(C#N)c1nc2ccccc2nc1N1CCN(Cc2ccc3c(c2)OCO3)CC1 (configuration not stated) | 1.1 | 78.4 | -54.8*
COc1ccc(C2CC(=O)C(C=NCCO)=C(O)C2)cc1OC (configuration not stated) | x | 85.2 | -27.9*
Cn1c(C(=O)NCCc2c[nH]c3ccccc23)cc2sccc21 | 61.5* | x | 93.2
c1ccc(-c2nc(-c3ccncc3)no2)cc1 | -2.5 | 105.2 | 73.0
CC(=O)N1CCc2cc(S(=O)(=O)NC(CC(C)C)C(=O)Nc3ccc4c(c3)OCCO4)ccc21 (configuration not stated) | 2.7 | x | 82.0
N#Cc1ccc(-c2ccco2)nc1SCc1ccccc1 | 6.9 | 117.0 | -0.7*
COc1ccccc1NC(=O)c1oc2ccccc2c1NC(=O)c1ccco1 | -0.7 | x | 43.1
Cc1ccc(OCCOCCn2ccnc2)c(Br)c1 | -8.8 | x | 79.1
SMILES | Jurkat tox 60K | SKBR3 24h inh | HER2 expr 66K
CCC(C)(C)n1nnnc1C(CC(C)C)N1CCC(C(N)=O)CC1 (configuration not stated) | -6.6 | 85.8 | 80.9
COc1cc(C(=O)N2CCN(c3cccc(C)c3C)CC2)cc(OC)c1OC | 93.5* | x | 66.5
Cc1cccc(C)c1NC(=O)C(c1ccccc1)N1CCC2(CC1)OCCO2 (configuration not stated) | 12.0 | 33.7* | 83.3
CCSc1nc(-c2ccco2)ccc1C#N | 7.2 | 89.5 | 38.6
CCOc1ccc(Nc2cc(C)nc(-n3nc(C)cc3C)n2)cc1 | 99.2* | 85.6 | 40.0
COC(=O)c1[nH]c2ccccc2c1NC(=O)CNC1CCCCC1 | -5.6 | 93.8 | 62.1
COc1ccc(C2CC(=O)C(C=NCCN3CCN(C(C)=O)CC3)=C(O)C2)cc1OC (configuration not stated) | -0.2 | x | 125.5
O=C(Oc1ccc(Cl)c2cccnc12)N1CCCCC1 | -1.4 | 81.9 | 87.9
N=c1cc(C2(O)CCCCC2)n2c(nc3ccccc32)s1 | x | x | 16.4
Cc1ccccc1S(=O)(=O)Cc1ccc(C(=O)N2CC(C)CC(C)C2)o1 (configuration not stated) | 2.2 | x | 64.6
COc1ccc(-c2nc(N)ncc2Oc2ccccc2Br)c(O)c1 | 11.8 | 87.9 | 89.5
COc1cccc(Oc2cnc(N)nc2-c2ccc(OC)cc2O)c1 | 91.0* | 147.4 | 103.7
CCC(C)(C)NC(=O)CN(C(=O)CNS(=O)(=O)c1ccc(C)cc1)c1ccc2c(c1)OCCO2 | -4.0 | x | 106.4
CCN(C(=O)c1cccc(F)c1)c1ccccc1C | x | 84.0 | 135.4
c1cc(-c2nnc3n2CCCCC3)ccn1 | 3.4 | x | 141.1
CCCc1cc(NCCN2CCOCC2)n2c(nc3ccccc32)c1C#N | x | 104.9 | 122.1
CCC(=O)N1CCc2cc(Br)cc(S(=O)(=O)N3CCN(c4ccccn4)CC3)c21 | x | 88.2 | 71.0
Cc1cc(NC(=O)c2cc(-c3ccncc3)nc3c(C)cccc23)no1 | 78.5* | 84.5 | 46.5
Cc1ccccc1S(=O)(=O)Cc1ccc(C(=O)N2CCN(c3cccc(C)c3C)CC2)o1 | 93.4* | x | 49.4
CCn1c(SCC(=O)N2c3ccccc3CCc3ccccc32)nc2c1c(=O)n(C)c(=O)n2C | 6.5 | x | -3.2*
c1ccc(C(Cc2nc(-c3ccncc3)no2)c2ccccc2)cc1 | 57.6* | 94.7 | 44.1
CCOC(=O)N1CCC(NC2CCCCCCC2)CC1 | -1.6 | x | 91.4
Cc1ccc2c(c1)CCCN2C(=O)c1c(C)noc1C | -0.3 | 124.6 | 121.9
O=C(CC1(O)C(=O)N(Cc2ccccc2)c2ccccc21)c1ccncc1 (configuration not stated) | -4.8 | 88.6 | 84.6
O=c1[nH]n(-c2cccc3cccnc23)c(=O)c2ccccc12 | -2.8 | 98.3 | 85.6
SMILES | Jurkat tox 60K | SKBR3 24h inh | HER2 expr 66K
C/C(Sc1nnc(Cc2ccccc2)o1)=C(/O)c1ccccc1 | -2.8 | x | 118.7
CC1CN(CC(=O)N2CCc3[nH]c4ccccc4c3C2)CC(C)O1 (configuration not stated) | -8.2 | 74.4 | 107.2
COc1ccc(OC)c(NC(=O)CN(c2ccc(C)cc2)S(=O)(=O)c2c(C)noc2C)c1 | 1.0 | 58.4 | 68.1
O=C(CN1C(=O)NC2(CCc3ccccc32)C1=O)c1ccc2c(c1)OCCO2 (configuration not stated) | 0.8 | x | 72.9
Cc1ccc(C)c(/C(O)=C2\C(=O)C(=O)N(Cc3cccnc3)C2c2cccnc2)c1 (configuration not stated) | -0.9 | x | 135.1
COc1ccc(C(=O)N2CCN(c3c(C)cccc3C)CC2)cc1OC | -2.1 | x | 120.9
CC(C)N(Cc1nc(-c2ccccc2)no1)C(=O)CCCN1C(=O)c2ccccc2C1=O | -0.5 | 83.6 | 101.2
CN1C(=O)c2ccccc2C(C(=O)NCC2CCCO2)C1c1c[nH]c2ccccc12 (configuration not stated) | x | x | 73.1
CNc1cc(C)nc(-n2nc(C)cc2C)n1 | 3.6 | 88.9 | 100.9
COc1cccc(-n2c(SCC(N)=O)nnc2-c2ccncc2)c1 | -3.9 | 89.2 | 88.3
Clc1cc(NCc2cccs2)ccc1N1CCOCC1 | 3.6 | 89.8 | 85.9
CCOc1ccccc1N1CCN(C(=O)c2ccncc2)CC1 | 7.0 | x | 81.5
O=S1(=O)Nc2c(ccc3cccnc23)-c2ccccc21 | 67.2* | 85.4 | -8.0*
CCOC(=O)c1c(C)n(C)c2ccc(OC)c(NC(=O)CN3CCN(C(=O)c4ccco4)CC3)c12 | 4.3 | 75.3 | 73.3
CNC(=O)C1CCCN1S(=O)(=O)c1ccc(OC)cc1 (configuration not stated) | -1.5 | 81.4 | 132.5
